# High-throughput results deposited in PubChem by several laboratories.
# Most compounds without a hit are left out; they make up all but 22% or so of the library.
# CYP2C19 activ – activators of human cytochrome P450 2C19. recombinant CYP2C19, luciferin-H EGE luminescence; stronger effect = higher value; 0 = fully inhibited enzyme, 1 = untreated enzyme. activation factor at 5 µM. P33261. 96,000 tested, under 10 active;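 active = activation factor of at least 2 at 5 µM in the primary screen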;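 also: 0 = wells with 2.5 mM tranylcypromine and 1 = vehicle-only wells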
# CYP2C9 inhib – inhibitors of human CYP2C9; CYP2C9 Supersomes, luciferin-H conversion, luminescence; inhibition, % at 5 µM; hit rate 20% among 96,000; AID 777; P11712;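 active = blocking of liver enzyme CYP2C9 beyond about 50% at 5 µM, limit read from the data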
# Target sequence (P11712 whole entry, looked up): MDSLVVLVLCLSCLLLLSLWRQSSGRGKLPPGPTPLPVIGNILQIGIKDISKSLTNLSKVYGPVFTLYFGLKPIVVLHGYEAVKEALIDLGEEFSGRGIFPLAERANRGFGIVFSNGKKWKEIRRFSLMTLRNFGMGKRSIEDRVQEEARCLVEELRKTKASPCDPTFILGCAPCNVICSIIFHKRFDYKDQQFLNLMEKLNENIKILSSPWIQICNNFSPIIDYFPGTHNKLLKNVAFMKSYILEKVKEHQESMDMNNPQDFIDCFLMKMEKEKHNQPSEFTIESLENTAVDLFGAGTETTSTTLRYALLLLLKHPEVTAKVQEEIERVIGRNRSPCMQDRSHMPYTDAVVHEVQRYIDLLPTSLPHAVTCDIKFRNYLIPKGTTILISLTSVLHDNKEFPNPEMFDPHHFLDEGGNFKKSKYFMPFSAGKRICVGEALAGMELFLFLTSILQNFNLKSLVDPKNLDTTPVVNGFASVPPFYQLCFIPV
# Measles CPE – protection of cells from measles virus; Measles virus-infected cells, CPE protection, absorbance; protection (pct of control), % at 4 µM; hit rate 1.5% among 140,000; in the data active = protection mostly above about 24%, no sharp cut-off; inactive = mostly below about 26%
# CYP2C19 inh – inhibitors of human CYP2C19 | P33261 | CYP2C19 Supersomes, luciferin-H EGE luminescence, 30 min | inhibition, % at 5 µM | hit rate 21% among 96,000 | AID 778;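 active = CYP2C19 inhibition above a set limit at 5 µM in the primary screen, cut at about 50% in these data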;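 also: plate controls were negative control wells for no effect and 2.5 mM tranylcypromine positive control for full effect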
# CYP2C9 act – increases human cytochrome P450 2C9 activity. P11712. recombinant CYP2C9, luciferin-H conversion, luminescence; stronger effect = higher value; factor 1 = untreated enzyme, 0 = blocked. activation factor at 5 µM. hit rate 1.4% among 96,000;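 active = activation factor of 2 or more for CYP2C9 at a 5 µM dose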;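 also: 0 = sulfaphenazole-blocked wells and 1 = vehicle-only wells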
# Numbers without * were called inactive; / = not tested or not shown; + = active, no number.
SMILES,CYP2C19 activ,CYP2C9 inhib,Measles CPE,CYP2C19 inh,CYP2C9 act
CCC(=O)NS(=O)(=O)c1cccnc1Nc1ccc(Cl)cc1,0.8,96*,24,18,0
CC(CN(C)Cc1ccccc1)OC(=O)c1ccc(F)cc1 (stereo unspecified),/,/,6,/,/
c1ccc(-n2c(-c3ccncc3)nnc2-c2cccs2)cc1,0.3,54*,9,71*,0.5
CC(=O)N(C)C1(c2nnnn2CCOC(=O)Nc2cccc3ccccc23)CCCC1,0.8,0,8,18,1
O=S(=O)(N/N=C/c1ccc(Cl)cc1)c1ccc(Cc2ncc(C(F)(F)F)cc2Cl)s1,1,92*,20,-4,0.1
COC(=O)Cc1cc(=O)n2[nH]c(C(F)(F)F)nc2n1,0.7,15,8,33,0.9
COC(=O)CN(c1ccc(C)c(Cl)c1)S(C)(=O)=O,0.5,-9,25,54*,1.1
OCCNc1nc(OCC(F)(F)F)nc(N2CCN(C34CC5CC(CC(C5)C3)C4)CC2)n1,1.1,23,4,-7,0.8
COC(=O)c1c(NC(=O)CN2CCN(c3ccccc3)CC2)c2c(C)cccc2n1C,0.7,27,42*,34,0.7
COc1cccc(CN2CCN(c3ncccn3)CC2)c1,0.4,10,17,56*,0.9
CC(C)(C)n1nnnc1C(c1cccnc1)N1CCN(C(=O)c2ccco2)CC1 (stereo unspecified),/,/,15,/,/
O=C(CSc1nc(C2CC2)nc2ccccc12)N1c2ccccc2Sc2ccc(C(F)(F)F)cc21,0.9,92*,4,11,0.1
COc1ccccc1-c1ccc(Nc2cccc(C(C)=O)c2)nn1,0.2,-49,13,80*,1.5
C=CCNC(=O)c1ccccc1NC(=O)Nc1ccccc1,0.5,34,13,50,0.7
Cc1ccc(OCc2nnc(SCC(=O)N3CCOCC3)n2C)cc1,0.8,-9,16,19,1.1
Cc1cc(C)c(OCC(=O)OCCNC(=O)c2cccnc2)c(C)c1,/,/,6,/,/
O=C(CN1CCN(c2ncccn2)CC1)Nc1ccccc1-n1cccc1,0.1,79*,13,95*,0.2
CCc1ccc(NC(=O)CCc2nc3cccnc3n2Cc2ccc(OC)cc2)cc1,0.6,39,14,43,0.6
CCc1c(C)c(C#N)c2nc3ccccc3n2c1NCc1ccco1,0.6,71*,7,42,0.3
Cc1cc(C)cc(NS(=O)(=O)c2cnc(Cl)c(Cl)c2)c1,0,86*,10,100*,0.1
CC1=C(C(=O)OCc2ccccc2)C(c2ccc(Cl)cc2)NC(=O)N1CCCCCC(=O)O (stereo unspecified),/,/,3,/,/
COc1ccc(S(=O)(=O)N2CCSC2)cc1C,/,/,3,/,/
Cc1sc2ncnc(NCc3cccs3)c2c1C,0.5,42,3,52*,0.6
COC(=O)Nc1ccc(Oc2ccccc2)cc1,0.2,8,11,78*,0.9
CCOC(=O)C1CCN(c2cc(=O)n(-c3ccccc3Cl)c(=O)[nH]2)CC1,/,/,12,/,/
SMILES,CYP2C19 activ,CYP2C9 inhib,Measles CPE,CYP2C19 inh,CYP2C9 act
COc1ccc(CNC(=O)Nc2cccc(C)c2)cc1,0.7,4,1,35,1
COC(=O)c1cccc(NC(=O)CSc2ncn[nH]2)c1,0.4,27,24,57*,0.7
O=C(CSc1nc2ccccc2[nH]1)NCCc1ccc(Cl)cc1,/,/,4,/,/
Cc1cc(-c2[nH]nc3c2C(c2ccsc2)C(C#N)=C(N)O3)c(C)s1 (stereo unspecified),0.2,93*,7,84*,0.1
CCN(C1CCS(=O)(=O)C1)S(=O)(=O)c1cccs1 (stereo unspecified),0.8,1,1,18,1
Cc1ccccc1-n1c(SCc2c(C)noc2C)nnc1-c1ccncc1,0.2,51*,23,78*,0.5
Cc1ccc(NS(=O)(=O)c2cc(C(=O)NCc3ccccn3)ccc2Cl)cc1,0.3,55*,2,73*,0.5
O=C(OCCN1C(=O)c2ccccc2C1=O)C1CCN(S(=O)(=O)c2cccs2)CC1,0.1,97*,23,86*,0
CCOc1ccc(NC(=O)c2oc3ccccc3c2NC(=O)CC)cc1,0.9,-22,4,9,1.2
COc1ccc2oc(=O)c(C(C)=O)cc2c1,0.9,4,42*,10,1
COC(=O)CN1C(=O)C(O)(CC(=O)c2ccc(C)o2)c2ccccc21 (stereo unspecified),1.1,-4,18,-6,1
COC(=O)c1c(C(=O)OC)c2n(c1C)CCC2,1,-8,9,-2,1.1
C[n+]1cccc(CNC(=O)/C=N/O)c1,1,7,+,-3,0.9
O=C(Nc1cccc(F)c1)N1CC=C(c2ccc(Cl)cc2)CC1,0,96*,8,96*,0
COCCn1c(COc2ccc(OC)cc2)nc2ccccc21,0.1,35,7,92*,0.7
O=C(CN1C(=O)S/C(=C/c2ccc(N3CCOCC3)cc2)C1=O)N1CCOCC1,/,/,24,/,/
Cc1noc(C)c1S(=O)(=O)N1CCC(C(=O)N2CCN(c3ccc(F)cc3)CC2)CC1,1.1,7,3,-9,0.9
O=C(CCn1c(=O)oc2ccccc21)N1CCN(c2ccccc2F)CC1,0.3,27,5,73*,0.7
CCN(CC(=O)Nc1ccc(NC(C)=O)cc1)C(=O)/C=C/c1cccs1,/,/,44*,/,/
O=c1[nH][nH]cc1C=Nc1ccccc1O,1,10,2,5,0.9
Nc1nonc1-c1nc2ccccc2n1CC(=O)NC1CCCC1,0.5,33,4,52*,0.7
CC1(Br)C2CCCC1C2S(=O)(=O)c1ccccc1 (stereo unspecified),/,/,5,/,/
Clc1cccc(CSc2nnc(-c3ccccn3)n2Cc2ccco2)c1,0.5,85*,5,50*,0.2
Nn1c(SCC(=O)Nc2nc3ccccc3s2)nncc1=O,/,/,7,/,/
CCOC(=O)C(NS(=O)(=O)c1ccccc1)(C(F)(F)F)P(=O)(OC(C)C)OC(C)C (stereo unspecified),0.6,11,1,42,0.9
SMILES,CYP2C19 activ,CYP2C9 inhib,Measles CPE,CYP2C19 inh,CYP2C9 act
O=C(Cc1c(F)cccc1Cl)N1CCCC1,1.2,-16,7,-19,1.2
COc1cccc(-c2nnc(SCC(=O)Nc3cc(C)on3)n2C)c1,0.7,10,9,34,0.9
COc1cc2c(cc1NC(=O)COC(=O)C1CC(=O)N(Cc3ccco3)C1)oc1ccccc12 (stereo unspecified),0.7,59*,15,26,0.4
CCN(C(=O)CN1C=NS(=O)(=O)c2ccccc21)c1ccccc1,/,/,4,/,/
COc1ccc(/C=N/OCc2nc3c4c(ncn3n2)Oc2ccc3ccccc3c2C4c2ccccc2)cc1 (stereo unspecified),0.3,15,4,69*,0.8
Cc1cccc(C)c1OCC(=O)Nc1ccc(S(=O)(=O)Nc2ccccn2)cc1,/,/,13,/,/
Cc1ccc(C(=O)NCCNc2ccc(Cl)cc2[N+](=O)[O-])o1,0.7,55*,20,33,0.4
